# In PubChem BioAssay:
# Values without a mark were called inactive.
# Experiment: small-molecule microarray binders of probe aXIP, primary screen, biochemical, NeuroSMM set, 635/667 nm fluorescence (AID 1119);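 further: probe is the protein aXip251-270 applied at 1 µg/mL to compound-printed slides; binding of probe to printed compounds measured as 667 nm fluorescence plus signal to noise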
# Settings: higher = more signal, called active from +8 up or from −8 down
row,Structure (SMILES),composite Z-score
1,O=C1O[C@@H](c2ccccc2)[C@@H](c2ccccc2)N2[C@@H](c3ccc(OCCO)cc3)[C@]3(C(=O)Nc4ccc(C#CC5=CCCCC5)cc43)[C@@H](C(=O)N3CCCCCCC3)[C@H]12,4.13
2,CN1C(=O)C2C=CC(C(O)c3ccccc3)N(N3CCCCC3)C2C1=O (stereo unspecified),-0.123
3,C[C@H]1C2[C@H](Cc3ccccc3)NC(=O)[C@]23C(=O)NCC(=O)N2CCC[C@H]2C(=O)NC/C=C/CCC/C=C/C3[C@@H]2O[C@]12C (stereo partly specified),-0.695
4,NC(=O)NCC#Cc1ccc2c(c1)[C@]1(C(=O)N2)[C@H](C(=O)O)[C@H]2C(=O)O[C@H](c3ccccc3)[C@H](c3ccccc3)N2[C@@H]1c1ccc(O)cc1,0.116
5,O=C(O)C1N=C(c2ccc(OCCCO)cc2)N(c2ccccc2)O1 (stereo unspecified),0.488
6,CN(C)CCCCCCNC(=O)[C@@H]1C[C@@H]2C(=O)N[C@@H](CCCC[N+](C)(C)C)C(=O)N2[C@@H]1c1ccc(O)cc1,1.56
7,O=C1OCC=C[C@H]2OC34C=CCN(CCN5CCOCC5)C(=O)[C@H]3N(CCO)C(=O)[C@@H]4[C@@H]12 (stereo partly specified),0.198
8,CS(=O)(=O)CCOC(=O)C1=CC(CCCO)=CC(C2CC2)N(Cc2cc3c(cc2Br)OCO3)C=C1C(=O)OCCS(C)(=O)=O (stereo unspecified),-0.289
9,CCCC=C(CCC)[C@@H](NS(=O)(=O)c1ccc(Cl)cc1)c1ccc(C(=O)OC)cc1,-0.243
10,[N-]=[N+]=Nc1ccccc1C[C@@]1(C(=O)N2CCCCC2)N=C(c2ccc(OCCCO)cc2)O[C@@H]1c1ccccc1N=[N+]=[N-],0.203
11,O=C1O[C@H](c2ccccc2)[C@H](c2ccccc2)N2[C@H]1[C@@H](C(=O)NC[C@H](O)c1ccccc1)[C@]1(C(=O)Nc3ccc(C#CC4=CCCCC4)cc31)[C@H]2c1ccccc1OCCO,0.0371
12,C=CCC(OC(C)=O)[C@@H]1[C@@H](N(Cc2cc3ccccc3o2)C(=O)Cc2ccc(OC)cc2)c2cc(OCCCO)ccc2N1C(=O)c1ccc2ccccc2c1 (stereo partly specified),0.39
13,O=C1[C@H]2C=C(I)[C@H](C[C@@H]2OCCCCO)[C@@]12CO2,0.32
14,[N-]=[N+]=Nc1ccccc1C[C@]1(C(=O)NCC(O)CO)N=C(c2ccc(OCCCO)cc2)O[C@H]1c1ccccc1 (stereo partly specified),0.102
15,O=C1O[C@H](c2ccccc2)[C@H](c2ccccc2)N2[C@H]1[C@@H](C(=O)NC[C@H](O)c1ccccc1)[C@]1(C(=O)Nc3ccccc31)[C@H]2c1ccc(O)cc1,-0.35
16,CCN(CC)c1ccc(N2CC=CC34O[C@@H]5C=CCOC(=O)[C@@H]5[C@H]3C(=O)N(CCCCCCO)[C@@H]4C2=O)cc1 (stereo partly specified),0.451
17,CC1CC/C=C\[C@H]2OC34C=CCN(c5ccc6ccccc6c5)C(=O)[C@H]3N(CCO)C(=O)[C@@H]4C2C(=O)O1 (stereo partly specified),0.0214
18,CC=CC(O)C1C=CC2C(=O)N(C)C(=O)C2N1N(c1ccccc1)c1ccccc1 (stereo unspecified),-0.222

row,Structure (SMILES),composite Z-score
1,CCOC(=O)C1=CCC(c2ccc(F)cc2)N(S(=O)(=O)c2ccc(C)cc2)C1 (stereo unspecified),-0.297
2,O=C1C2C=CC(C(O)C=Cc3ccc([N+](=O)[O-])cc3)N(Nc3ccccc3F)C2C(=O)N1c1ccccc1 (stereo unspecified),0.139
3,C=CCN1Cc2ccccc2[C@@H]2OC(c3ccc(OCCCO)cc3)=N[C@]2(CCS(=O)(=O)c2ccccc2)C1=O,0.187
4,O=C(CS)NCCCCCNC(=O)[C@H]1C[C@H]2C(=O)NCC(=O)N2[C@H]1c1ccc(O)cc1,0.161
5,[N-]=[N+]=NCc1ccccc1[C@@H]1OC(c2ccc(OCCCO)cc2)=N[C@]1(CCS(=O)(=O)c1ccccc1)C(N)=O,0.466
6,C=CCN1C(=O)[C@]2(Cc3ccccc3)N=C(c3ccc(OCCCO)cc3)O[C@@H]2c2ccccc21,-0.452
7,O=C1OCCC/C=C\[C@H]2OC34C=CCN(c5ccc6ccccc6c5)C(=O)[C@H]3N(CCCCCO)C(=O)[C@@H]4C12 (stereo partly specified),0.328
8,CCOc1cc(C(O)C2C=CC3C(=O)N(c4ccccc4)C(=O)C3N2Nc2ccc(C(C)C)cc2)ccc1O (stereo unspecified),0.203
9,[N-]=[N+]=Nc1ccccc1C[C@]1(C(=O)N2CCCCC2)COC(c2ccc(OCCCO)cc2)=N1,-0.218
10,C=C(C(=O)CC[C@H](OC(C)=O)c1ccccc1OCCO)C(C)C,-0.361
11,Cc1ccc(S[C@]2(C(=O)O)CC(=O)N(C(C)C)[C@@H]2c2ccc(CO)cc2)cc1,0.264
12,CN(C)C(=O)[C@]1(Cc2ccccc2)N=C(c2ccc(OCCCO)cc2)O[C@@H]1c1ccccc1N=[N+]=[N-],0.431
13,CCCCCN1CC=CC23O[C@@H]4C=CCOC(=O)[C@@H]4[C@H]2C(=O)N(C(C)CO)[C@@H]3C1=O (stereo partly specified),-0.294
14,CO[C@H]1O[C@H](CO)[C@@H](OC(=O)Nc2cccc(F)c2)[C@H](OC(=O)Nc2ccccc2)[C@H]1OC(=O)Nc1ccccc1,0.0063
15,NC(=O)[C@@H]1[C@H]2C(=O)O[C@H](c3ccccc3)[C@H](c3ccccc3)N2[C@H](c2ccc(O)cc2)[C@@]12C(=O)Nc1ccc(C#CC3=CCCCC3)cc12,1.1
16,C=CC1c2cc(O)c(OC)cc2CCN1Cc1cccc(OC(F)(F)F)c1 (stereo unspecified),0.625
17,CC(C)[Si](C#CCCCC#N)(O[C@H](c1ccccc1)c1cn(Cc2cccc(Cl)c2)nn1)C(C)C,1.02
18,COC(=O)c1c2oc(c1C(=O)OC)C(=O)NC1(CCCCC1)c1cn(nn1)C[C@H](Cc1ccccc1)NC(=O)N[C@H](CO)CC2,0.992
